Reference: PubChem BioAssay (Tox21)
A number with no mark means an inactive call. The call rests on the fitted dose curve; in most records, active means well fitted curve in the direction sought with a large enough effect in the repeat runs; inconclusive means weak or mixed curves; inactive means flat fitted curve, though single readings scatter.

Assay: qHTS assay to test for compound auto fluorescence at 535 nm (green) in HepG2 cells (AID 720675)
Conditions: green autofluorescence 485/535 nm, 1 h; series mostly up to 91.3 µM; fluorescence, % of fluorescein control: at the top concentration
Text: National Center for Advancing Translational Sciences [NCATS]
NIH Chemical Genomics Center [NCGC]
U.S. Environmental Protection Agency [EPA]
National Institutes of Environmental Health Sciences [NIEHS]
National Toxicology Program [NTP]
U.S. Food and Drug Administration [FDA]
Compound auto fluorescence often interferes with screening of the compound library against various biological targets and signaling pathways. Some of these compounds may have fluorophoric properties. Such properties may interfere with the assay outputs resulting in false positives and/or negatives. To decrease such complications and ensure the compound activities are relevant in terms of biological response, the Tox21 10K compound library was screened for auto fluorescence.
From the fluorophores used as reporter signals in our screening assays, the auto fluorescence equivalencies of compounds against three fluorophores have been evaluated: Triamterene, Fluorescein and Rose Bengal sodium for blue, green and red fluorescence, respectively. The fluorescence intensities were measured using Excitation/Emission wavelengths at 405/460nm, 485/535nm and 540/590nm for blue, green and red labels, respectively. This assay includes the green fluorescence data.
Tox21 Assay Protocol Summary:
2,000 HepG2 cells in 5 uL of culture medium (MEM containing 10% FBS) per well were dispensed into black wall/clear bottom 1536-well plates using a Multidrop Combi Dispenser (ThermoFisher Scientific, Waltham, MA). The assay plates were incubated overnight at 37 C to allow cell attachment to the well bottom, followed by the transfer of 23 nL compound or DMSO vehicle by a pintool work station (Kalypsys , San Diego, CA). After the assay plates were incubated for 1 hr at 37 C and 5% CO2, fluorescence intensities in the assay plates were measured by an Envision (PerkinElmer, Shelton, CT) plate reader using three labels for measuring blue, green and red fluorescence at […] 460, 535 and 590 nm respectively.
On the % scale 0 is the no-effect control and ±100 the full control effect.

Point of comparison: COC(OC)(C(=O)c1ccccc1)c1ccccc1, “fluorescence, % of fluorescein control” value 0.0347%. Against it:
- CC(C)OCC1CO1 (stereo not given) — lower, -0.029%
- O=C1NCCN1 — higher, 0.0902%
- CCCCCCCC/C=C\CCCCCCCC(=O)OC(CO)CO — higher, 0.0675%
- Fc1c(F)c(F)c(Br)c(F)c1F — lower, -0.0124%
- OCC1CC=CCC1 (stereo not given) — lower, 0.0033%
- CC1=C(/C=C/C(C)=C\C=C\C(C)=C\C(=O)O)C(C)(C)CCC1 — higher, 0.041%
- O=C(Nc1ccccc1)Nc1ccccc1 — lower, -0.0907%
- CC(C)(CCl)c1ccccc1 — lower, 0.0064%
- CCCCC(=O)O[C@]1(C(=O)CO)[C@@H](C)C[C@H]2[C@@H]3CCC4=CC(=O)C=C[C@]4(C)[C@@]3(F)[C@@H](O)C[C@@]21C — higher, 0.105%
- Cc1cc(S(=O)(=O)O)ccc1N=Nc1c(O)ccc2ccccc12 — lower, 0.0276%
- CCOC(=O)C(C)Oc1ccc(Oc2nc3ccc(Cl)cc3o2)cc1 (stereo not given) — higher, 0.057%
- Fc1ccccc1[C@@H](F)COC1CCC(Nc2ncnc3[nH]ncc23)CC1 (stereo not given in full) — lower, -0.015%
- CC(C)CCCC(=O)O — lower, -0.107%
- NC(=O)N(O)[C@@H]1COc2cc(OCc3ccccc3)ccc21 — lower, -0.0619%
- CC1=CC(=O)CC(C)(C)C1(O)/C=C/C(C)=C\C(=O)O (stereo not given) — higher, 0.0348%
- CC(C)(C)C(=O)O — lower, 0.0166%
- CCCCCCOC(=O)CCCCCCCC(=O)OCCCCCC — lower, 0.0172%

Point of comparison: O=C(O)c1ccc(CO)o1, “fluorescence, % of fluorescein control” value -0.0113% [at 95.7 µM]. Against it:
- O=C(c1ccc(O)cc1)c1ccc(Cl)cc1 — lower, -0.0275% [at 95.7 µM]
- CC(N)CN (stereo not given) — lower, -0.0784% [at 95.7 µM]
- c1ccc(COCc2ccccc2)cc1 — lower, -0.116% [at 95.7 µM]
- CCCCC/C(=C\c1ccccc1)CO — higher, 0.0284% [at 95.7 µM]
- Oc1cc(O)c(Cl)cc1Cl — higher, 0.547% [at 95.7 µM]

Point of comparison: CC(C)(O)c1ccccc1CC[C@@H](SCC1(CC(=O)O)CC1)c1cccc(/C=C/c2ccc3ccc(Cl)cc3n2)c1, “fluorescence, % of fluorescein control” value -0.0737% [at 46 µM]. Against it:
- Brc1cc(-c2ccc(Br)c(Br)c2Br)cc(Br)c1Br — higher, 0.0559% [at 46 µM]
- CCCC(=O)O[C@]1(C(=O)COC(=O)CC)CC[C@H]2[C@@H]3CCC4=CC(=O)CC[C@]4(C)[C@H]3[C@@H](O)C[C@@]21C — higher, -0.0118% [at 46 µM]
- COC(=O)Nc1nc2ccc(C(=O)c3cccs3)cc2[nH]1 — higher, 0.0625% [at 46 µM]
- CN(C(=O)C(Cl)Cl)c1ccc(OC(=O)c2ccco2)cc1 — higher, 0.02% [at 46 µM]
- C[N+](C)(C)CCOC(N)=O — higher, 0.0412% [at 46 µM]
- COCc1c(C(C)C)nc(C(C)C)c(/C=C/[C@@H](O)C[C@@H](O)CC(=O)O)c1-c1ccc(F)cc1 — higher, -0.0527% [at 46 µM]
- CC(=O)Oc1ccc2c(c1)CC[C@@H]1[C@@H]2CC[C@]2(C)[C@@H](O)CC[C@@H]12 — lower, -0.143% [at 46 µM]
- CC[C@@H]([C@H](C)O)n1ncn(-c2ccc(N3CCN(c4ccc(OC[C@@H]5CO[C@@](Cn6cncn6)(c6ccc(F)cc6F)C5)cc4)CC3)cc2)c1=O — higher, -0.0424% [at 46 µM]
- CCC1(C)CC(=O)NC1=O (stereo not given) — lower, -0.126% [at 46 µM]
- CCN(CC)CCNC(=O)c1ccc(NC(C)=O)cc1 — higher, 0.0841% [at 46 µM]
- CCc1c2c(nc3ccc(OC(=O)N4CCC(N5CCCCC5)CC4)cc13)-c1cc3c(c(=O)n1C2)COC(=O)[C@]3(O)CC — higher, -0.0342% [at 46 µM]
- O=C(CCC1CCN(Cc2ccccc2)CC1)c1ccc2c(c1)NCCCC2 — lower, -0.0832% [at 46 µM]

Point of comparison: CCn1cc(C(=O)O)c(=O)c2cc(F)c(N3CCNCC3)nc21, fluorescence, % of fluorescein control -0.0415% [at 18.6 µM]. Against it:
- CC(=O)OCC(=O)[C@@]12OC(C)(C)O[C@@H]1C[C@H]1[C@@H]3C[C@H](F)C4=CC(=O)C=C[C@]4(C)[C@@]3(F)[C@@H](O)C[C@@]12C — lower, -0.0438% [at 18.6 µM]
- CC(=O)CC(c1ccc([N+](=O)[O-])cc1)c1c(O)c2ccccc2oc1=O (stereo not given) — higher, 0.0036% [at 18.6 µM]
